This is an account of results in PubChem BioAssay (NCATS).

Test [1] concerns Zika virus NS2B-NS3 protease (linked construct). The test can be described thus: Primary screen NINDS Rhodamine qHTS for Zika virus inhibitors (AID 1347160). Note: nearly all actives have a fitted effect of over 55% in size. The essentials: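 Percent inhibition, normalized to uninhibited and enzyme-free controls, is fitted to a 4-parameter Hill equation. Fluorescence change comes from a 15-min cleavage of 1.5 microM bis-peptide Rhodamine110 substrate by 25 nM linked NS2B-NS3 at room temperature.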

Test [2] has as its target Luciferin 4-monooxygenase (Photinus pyralis) (UniProt P08659). The test can be described thus: Primary firefly luciferase (FLuc) qHTS assay for identification of artifact compounds. (AID 1845220). Note: nearly all actives have a fitted effect of over 60% in size. The essentials:
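Cell-free, 1536-well qHTS. Buffer pH 7.6 with 0.01% Tween-20 and 0.05% BSA; 10 uM D-luciferin, 10 uM ATP; 10 nM P. pyralis luciferase; luminescence after 5 min.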

The nature of test [3]: Primary fluorescence-based thiol-reactive (MSTI) qHTS assay for identification of artifact compounds. (AID 1845221).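 Note: thiol-reactive compounds lower the probe fluorescence signal; nearly all actives have a fitted effect of over 65% in size.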 The essentials:
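Curve-fitted percent inhibition (4-parameter Hill) derived from fluorescence, Ex 525/Em 598 nm, scaled with Acetyl-MSTI and MSTI; 1 h incubation at room temperature.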

Test [4] relates to Nanoluciferase (engineered Oplophorus gracilirostris luciferase). Kind of test: Primary Nanoluciferase (NLuc) qHTS assay for identification of artifact compounds. (AID 1845222). The essentials:
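Compounds are pinned into diluted (1:55) conditioned medium of NLuc-expressing S16 cells and held 15 min at room temperature protected from light. Nano-Glo substrate follows, and luminescence is read 5 min later.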

The subject of test [5] is CAOV3. The test can be described thus: Primary qHTS to identify gynecologic anti-cancer compounds using libraries of approved drugs and bioactive compounds (AID 1345084). Note: nearly all actives have a fitted effect of over 55% in size. Note: potency is the fitted concentration of half-maximal effect. To be noted: Gynecologic cancer cell panel viability, ATPlite luminescence, 48 h; series mostly up to 57.5 µM. The essentials:
(§1)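 Cytotoxicity screen measuring ATP content by luciferase luminescence. Each compound is applied at five concentrations for 48 h at 37 C with 5% CO2.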

Test [6] concerns CASKI. Described as above. To be noted: Gynecologic cancer cell panel viability, ATPlite luminescence, 48 h; series mostly up to 57.5 µM. The essentials:
as §1

Test [7] deals with Es-2. The description is as above. To be noted: Gynecologic cancer cell panel viability, ATPlite luminescence, 48 h; series mostly up to 57.5 µM. The essentials:
as §1

For test [8], the system named is HeLa. The test is described as above. The note with it: Gynecologic cancer cell panel viability, ATPlite luminescence, 48 h; series mostly up to 57.5 µM. The essentials:
as §1

In test [9] the test system is Hek293T. Described as above. The note with it: Gynecologic cancer cell panel viability, ATPlite luminescence, 48 h, control line for the selectivity index; series mostly up to 57.5 µM. The essentials:
as §1

Test [10] deals with JEG-3. The description is as above. To be noted: Gynecologic cancer cell panel viability, ATPlite luminescence, 48 h; series mostly up to 57.5 µM. The essentials:
as §1

Test [11] has as its system Tov-21-G. The test is described as above. The note with it: Gynecologic cancer cell panel viability, ATPlite luminescence, 48 h; series mostly up to 57.5 µM. The essentials: as §1
In test [12] the test system is Tov112D. Described as above. To be noted: Gynecologic cancer cell panel viability, ATPlite luminescence, 48 h; series mostly up to 57.5 µM. The essentials:
as §1

Test [13] can be described thus: Primary qHTS for inhibitors of nuclear receptor binding SET domain protein 2 (NSD2) in an isogenic RCH-ACV NSD2 p.E1099K mutant (9B) (AID 1645876). Note: potency is the fitted concentration of half-maximal effect; nearly all actives have a fitted effect of over 70% in size.
Test [14] in a line: Primary qHTS for inhibitors of nuclear receptor binding SET domain protein 2 (NSD2) in an RCH-ACV wild type WT cells (2C) (AID 1645877). Note: potency is the fitted concentration of half-maximal effect; nearly all actives have a fitted effect of over 70% in size.
The target of test [15] is Glutathione peroxidase 1 (Homo sapiens) (UniProt P07203). The test can be described thus: Primary qHTS Assay for Inhibitors of Recombinant Selenoprotein Glutathione Peroxidase 1 (GPX1) (AID 1845191). Note: nearly all actives have a fitted effect of over 65% in size. The essentials: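 10 nM GPX1 + cpd, 30 min RT; start w/ 1 mM GSH, 0.5 mM cumene hydroperoxide, 0.5 mM NADPH, 100 nM GR, 0.01% BSA; buffer 50 mM Tris-HCl pH 7.5, 2 mM EDTA, 150 mM NaCl; Fl 340/450, 0 & 15 min.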

Test [16] addresses Phospholipid hydroperoxide glutathione peroxidase GPX4 (Homo sapiens) (UniProt P36969). The test can be described thus: Primary qHTS Assay for Inhibitors of Recombinant Selenoprotein Glutathione Peroxidase 4 (GPX4) (AID 1845192). Note: nearly all actives have a fitted effect of over 65% in size. The note with it: outcome: dose series up to 50 µM unless noted. The essentials: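 NADPH consumption, followed by fluorescence at 340/450 nm between 0 and 15 min, reports GPX4 activity via coupled glutathione reductase (100 nM). Enzyme 200 nM was pre-exposed to compound 30 min; 0.5 mM cumene hydroperoxide and 1 mM GSH served as substrates.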

Test [17] is described as follows: Primary redox qHTS assay for identification of artifact compounds. (AID 1845223). The essentials: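 Amplex Red (25 uM) and HRP (250 mU/mL) in HBSS, with compounds for 15 min, then 250 uM DTT for 30 min, room temperature, dark. Fluorescence 525/598 nm read; normalized to DMSO and 10 uM DA3003; Hill fit.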
The target of test [18] is Calcium and integrin-binding protein 1 (Homo sapiens) (UniProt Q99828). The test can be described thus: Primary qHTS for Identification of Calcium Integrin Binding Protein 1 (CIB1) Competitor (AID 1508620).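 Note: GST tagged CIB1 binding a fluorescein labelled alphaIIb integrin peptide tracer; top concentration of the series differs between compounds.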 The essentials: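 CIB1-GST (1 uM final) and compound incubated 15 min at room temperature before adding FITC-alphaIIb peptide tracer (100 nM final). Competition for binding read by fluorescence polarization (ex 480, em 540) after another 15 min at room temperature.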

The test system of test [19] is OV90. Kind of test: Primary qHTS to identify gynecologic anti-cancer compounds using libraries of approved drugs and bioactive compounds (AID 1345084). Note: nearly all actives have a fitted effect of over 55% in size. Note: potency is the fitted concentration of half-maximal effect. The note with it: Gynecologic cancer cell panel viability, ATPlite luminescence, 48 h; series mostly up to 57.5 µM. The essentials: as §1
Test [20] relates to C33A. Described as above. To be noted: Gynecologic cancer cell panel viability, ATPlite luminescence, 48 h; series mostly up to 57.5 µM. The essentials: as §1

Structures are written as SMILES. Several values for one entry are separate records, joined by “and”; a condition that tells them apart may be missing. Identical values can stand only once. Inconclusive results are not listed. Activity calls are given as the source filed them. Calls come from the whole dose curve; as a rule, active = well fitted curve in the direction sought with a large enough effect; inconclusive = small, poorly fitted or top-dose-only effect, or another doubt; inactive = no such curve, though single readings can be large; an effect the other way counts as inactive or inconclusive.

Glutathione peroxidase 1 (Homo sapiens), sequence (P07203 whole entry, looked up): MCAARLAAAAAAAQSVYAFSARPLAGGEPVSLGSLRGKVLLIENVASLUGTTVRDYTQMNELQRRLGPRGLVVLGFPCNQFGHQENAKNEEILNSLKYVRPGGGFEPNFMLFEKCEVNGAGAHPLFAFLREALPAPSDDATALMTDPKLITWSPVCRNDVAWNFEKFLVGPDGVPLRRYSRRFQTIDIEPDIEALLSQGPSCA
Phospholipid hydroperoxide glutathione peroxidase GPX4 (Homo sapiens), sequence (P36969 whole entry, looked up): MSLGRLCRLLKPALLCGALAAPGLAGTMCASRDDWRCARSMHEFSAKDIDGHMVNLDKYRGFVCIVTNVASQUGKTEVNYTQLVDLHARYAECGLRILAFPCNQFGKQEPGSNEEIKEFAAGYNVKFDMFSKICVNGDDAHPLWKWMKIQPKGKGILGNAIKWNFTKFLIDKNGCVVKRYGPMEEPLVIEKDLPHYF
Calcium and integrin-binding protein 1 (Homo sapiens), sequence (Q99828 whole entry, looked up): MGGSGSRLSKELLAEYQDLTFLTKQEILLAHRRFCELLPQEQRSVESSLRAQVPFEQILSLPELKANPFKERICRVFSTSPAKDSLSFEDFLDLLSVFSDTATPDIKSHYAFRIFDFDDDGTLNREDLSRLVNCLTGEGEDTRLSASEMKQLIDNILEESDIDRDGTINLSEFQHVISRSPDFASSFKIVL

`N#Cc1ccc2c(c1)CCN(CCC1CCC(NC(=O)c3ccnc4ccccc34)CC1)C2` (stereo not drawn): the Potency result in test [1], in test [2], in test [3], in test [4], in test [5] and in test [6] was “inactive” in each case. For the same molecule, the Potency entry in test [7], in [8], in test [9], in test [10], in [11] and in [12] was “inactive” in each case.

For the molecule `COc1cc(N2CCN(C)CC2)ccc1Nc1nccc(-c2cn(C)c3cnccc23)n1`, the Potency is 7.28 µM (active) and 8.33 µM (active) in test [13]; 5.15 µM (active) and 4.17 µM (active) in test [14]. The Potency result in test [15], in test [16], in [2], in test [4], in test [17] and in [8] was “inactive” throughout. In addition, the Potency entry in [9], in test [10], in test [11] and in test [12] was “inactive” each time.

As to `CCOP(=O)(Cc1ccc(C(=O)Nc2ccc(Br)cc2C#N)cc1)OCC`, the Potency result in test [1], in test [15], in test [16], in test [2], in [3] and in test [4] was “inactive” each time. The Potency result in test [5], in [6], in test [7], in test [8], in test [9] and in test [10] was “inactive” each time. The Potency entry in test [19], in [11] and in test [12] was “inactive” each time. Moreover, the outcome in test [18] was inactive.

Turning to `O=C(Nc1ncc(SCCN2CCCC2)s1)C1(c2ccc(S(=O)(=O)C3CC3)cc2)CC1C1CCCCC1` (stereo not drawn), the Potency entry in test [1], in test [15], in [16], in [2], in test [3] and in test [4] was “inactive” in each case. The Potency result in test [17], in test [6], in [7], in test [8], in test [9] and in test [10] was “inactive” in each case. Also, the Potency entry in test [19], in test [11] and in test [12] was “inactive” each time. Besides, the outcome in test [18] was inactive. Besides, the values for the Potency in test [13] and in [14] were 16.3 µM (active) and 12.9 µM (active), respectively.

Take `COC1CC(=O)C23C(=O)NC(CC(C)C)C2C(C)C(C)=CC3/C=C(\C)CCC(O)C1O` (stereo not drawn): the Potency result in test [1], in [15], in test [16], in [2], in [3] and in test [4] was “inactive” in each case. Moreover, the Potency result in [17], in [6], in test [7], in [8], in [9] and in test [10] was “inactive” each time. Besides, the Potency result in test [19], in test [11] and in test [12] was “inactive” in each case. The result in [18] was inactive. Moreover, the Potency in test [13] is 3.99 µM (active).

For `C=CC(=O)Nc1cccc(Nc2nc(Nc3ccc(Oc4ccnc(C(=O)NC)c4)cc3)ncc2F)c1`, the Potency entry in test [1], in test [15], in test [16], in [2], in [3] and in test [4] was “inactive” each time. In addition, the Potency result in test [17], in test [20], in test [6], in test [10] and in [19] was “inactive” throughout. In addition, the result in [18] was inactive. For the same molecule, the Potency in test [13] was 10.3 µM (active) and 5.9 µM (active); in test [14] it was 10.3 µM (active) and 6.61 µM (active).

For `CC[C@@H](C)[C@H]1C(=O)O[C@H](C(C)C)C(=O)N(C)[C@@H](C(C)C)C(=O)O[C@H](C(C)C)C(=O)N(C)[C@@H](C(C)C)C(=O)O[C@H](CC(C)C)C(=O)N1C`, the Potency result in [1], in [15], in [16], in test [2], in test [3] and in test [4] was “inactive” throughout. Moreover, the Potency result in test [17] and in [10] was “inactive” in each case. Moreover, the Potency in [13] is 5.41 µM (active); in [14] it was 2.16 µM (active).

As for `Clc1ccccc1CNCC1CCC(CNCc2ccccc2Cl)CC1` (stereo not drawn), the Potency entry in test [1], in test [15], in [16], in test [2], in test [3] and in [4] was “inactive” in each case. For the same molecule, the Potency result in test [17], in test [20], in test [6], in test [8], in [9] and in [19] was “inactive” throughout. For the same molecule, the Potency entry in [11] was “inactive”. Moreover, the Potency in test [13] was 18.3 µM (active).

As to `COc1ccc(NC(=O)N2CCc3c2ccc2ccccc32)cc1N1CCN(C)CC1`, the Potency result in test [1], in test [15], in [16], in [2], in test [4] and in [17] was “inactive” throughout. The Potency entry in [6], in test [7], in [8], in test [9], in [10] and in [19] was “inactive” in each case. Moreover, the Potency entry in test [11] and in test [12] was “inactive” throughout. The result in [18] was inactive. In addition, the Potency in test [13] and in test [14] was 14.5 µM (active) throughout.

For `CC[C@]1(O)C[C@H]2CN(CCC3C(=Nc4ccccc43)[C@@](C(=O)OC)(c3cc4c(cc3OC)N(C)[C@H]3[C@@](O)(C(N)=O)[C@H](O)[C@]5(CC)C=CCN6CC[C@]43[C@@H]65)C2)C1` (stereo partly drawn), the Potency entry in test [1], in [16], in test [2], in test [4] and in test [5] was “inactive” throughout. Also, the Potency in [13] was 0.0515 µM (active); in [14] it was 0.023 µM (active); in test [6], 0.199 µM (active); in test [7], 0.794 µM (active); in test [8], 0.398 µM (active); in test [10], 0.1 µM (active). Besides, the Potency was 5.01 µM (active) in [19], 0.316 µM (active) in test [11] and 0.1 µM (active) in [12].

`Cc1[nH]c(/C=C2\C(=O)Nc3ccc(F)cc32)c(C)c1C(=O)NC[C@H](O)CN1CCOCC1`: the Potency result in test [1], in [15], in test [16], in test [2], in test [17] and in [20] was “inactive” in each case. The Potency result in test [6], in test [9], in test [10], in test [19] and in test [12] was “inactive” throughout. Moreover, the outcome in test [18] was inactive. The Potency in test [13] was 6.49 µM (active) and 9.34 µM (active); in [14], 6.49 µM (active) and 10.5 µM (active).
